Values joined by “and” are separate entries in the source; they are usually repeats but may differ in a detail not shown here. Identical values can stand only once. Records with an inconclusive call do not appear. A structure can be active in one record and inactive in another. Active and inactive are the calls of the source. Calls come from the whole dose curve; as a rule, active = well fitted curve in the direction sought with a large enough effect in the repeat runs; inconclusive = weak or mixed curves; inactive = no such curve, though single readings can be large; an effect the other way counts as inactive or inconclusive.
Experiments:
[1] = A CellTox Green Cytotoxicity Assay to monitor cytotoxicity in HEK293 cells - 32 hour (AID 1224881); note: nearly all actives have a fitted effect of over 40% in size
In short: (§1)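 Read-out: fluorescence of a cell-impermeant cyanine dye staining DNA of dead cells, proportional to cytotoxicity. HEK293, 600 cells/well with reagent, compound (23 nL DMSO) added after 5 h; reads at 0, 8, 16, 24, 32, 40 h.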

[2] = A CellTox Green Cytotoxicity Assay to monitor cytotoxicity in HepG2 cells - 0 hour (AID 1224882); note: nearly all actives have a fitted effect of over 35% in size
In short: (§2)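 HepG2, 600 cells/well premixed w/ CellTox Green; 5 h settle, 37 C/5% CO2; pintool cpd add (DMSO); 37 C, 40 h; fluorescence read at 0, 8, 16, 24, 32, 40 h.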

[3] = A CellTox Green Cytotoxicity Assay to monitor cytotoxicity in HepG2 cells - 32 hour (AID 1224883); note: nearly all actives have a fitted effect of over 50% in size
In short: as §2

[4] = A CellTox Green Cytotoxicity Assay to monitor cytotoxicity in HEK293 cells - 8 hour (AID 1224884); note: nearly all actives have a fitted effect of over 35% in size
In short: as §1

[5] = qHTS RealTime-Glo MT Cell Viability Assay in HepG2 cells - 16 hour (AID 1224885); note: nearly all actives have a fitted effect of over 50% in size
In short: (§3)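 Cell number in HepG2 cultures estimated from NanoLuc luminescence generated by metabolic reduction of a prosubstrate by living cells. The homogeneous, nonlytic format allowed repeated reads at 0, 8, 16, 24, 32 and 40 h of compound exposure.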

[6] = qHTS RealTime-Glo MT Cell Viability Assay in HEK293 cells - 8 hour (AID 1224887); note: nearly all actives have a fitted effect of over 50% in size; for activity change, negative = cytotoxicity: top concentration of the series differs between compounds
In short: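 Luminescence readout at each listed time point; HEK293, 600 cells/well, RealTime-Glo MT reagent added with cells; compounds pinned (23 nL in DMSO) after 5 h at 37 C; continuous culture at 37 C.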

[7] = A CellTox Green Cytotoxicity Assay to monitor cytotoxicity in HEK293 cells - 16 hour (AID 1224888); note: nearly all actives have a fitted effect of over 35% in size
In short: as §1

[8] = qHTS RealTime-Glo MT Cell Viability Assay in HepG2 cells - 0 hour (AID 1224889); note: nearly all actives have a fitted effect of over 50% in size
In short: as §3

[9] = A CellTox Green Cytotoxicity Assay to monitor cytotoxicity in HepG2 cells - 8 hour (AID 1224890); note: nearly all actives have a fitted effect of over 45% in size
In short: as §2

[10] = qHTS RealTime-Glo MT Cell Viability Assay in HEK293 cells - 24 hour (AID 1224886); note: nearly all actives have a fitted effect of over 50% in size; for activity change, negative = cytotoxicity: top concentration of the series differs between compounds
In short: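 Homogeneous bioluminescent viability format in HEK293 cells (600 cells/well). Following 5 h at 37 C/5% CO2, 23 nL compound was pintooled; the signal was measured repeatedly during 40 h incubation.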
% is set by controls: 0 for no effect and ±100 for the full control effect; potency is the fitted concentration of half-maximal effect.

OCCCCCCCCCCCCBr
inactive: Potency [1] | Potency [2] | Potency [3] | Potency [4] | Potency [5] | Potency [6] | Potency [7] | Potency [8] | Potency [9]

CCC1OCC(COc2ccc(Oc3ccccc3)cc2)O1 (configuration not stated)
inactive: Potency [1] | Potency [2] | Potency [3] | Potency [4] | Potency [5] | Potency [7] | Potency [8] | Potency [9]

CCN(CCC#N)c1ccc(N=Nc2c(Cl)cc([N+](=O)[O-])cc2Cl)cc1
inactive: Potency [1] | Potency [2] | Potency [3] | Potency [4] | Potency [10] | Potency [6] | Potency [7] | Potency [8] | Potency [9]

O=c1cccccc1O
inactive: Potency [1] | Potency [2] | Potency [3] | Potency [4] | Potency [5] | Potency [6] | Potency [8] | Potency [9]

Cc1cc(C2CCCCC2)n(O)c(=O)c1
inactive: Potency [1] | Potency [2] | Potency [3] | Potency [4] | Potency [5] | Potency [7] | Potency [9]

CN(C)[C@@H]1C(=O)C(C(N)=O)=C(O)[C@@]2(O)C(=O)C3=C(O)c4c(O)ccc(Cl)c4[C@@H](O)[C@H]3C[C@@H]12
inactive: Potency [1] | Potency [2] | Potency [3] | Potency [4] | Potency [5] | Potency [10] | Potency [6] | Potency [9]

CCCC1O[C@@H]2C[C@H]3[C@@H]4CCC5=CC(=O)C=C[C@]5(C)[C@H]4[C@@H](O)C[C@]3(C)[C@]2(C(=O)CO)O1 (some centres not stated)
active: Potency [8] 7.77 µM and 7.76 µM
inactive: Potency [1] | Potency [2] | Potency [3] | Potency [4] | Potency [5] | Potency [9]

CC1=NC(C)OC1C (configuration not stated)
inactive: Potency [1] | Potency [2] | Potency [3] | Potency [4] | Potency [5] | Potency [6] | Potency [7] | Potency [8] | Potency [9]

O=C(N/N=C/c1ccccc1O)c1ccncc1
inactive: Potency [1] | Potency [2] | Potency [3] | Potency [4] | Potency [5] | Potency [7] | Potency [8] | Potency [9]

O=C(Nc1cccc([N+](=O)[O-])c1)c1cc2ccccc2cc1O
inactive: Potency [1] | Potency [2] | Potency [3] | Potency [4] | Potency [5] | Potency [6] | Potency [9]

Cc1c(C)c2c(c(C)c1O)CCC(C)(COc1ccc(CC3SC(=O)NC3=O)cc1)O2 (configuration not stated)
inactive: Potency [1] | Potency [2] | Potency [3] | Potency [4] | Potency [5] | Potency [7] | Potency [8] | Potency [9]
active: Potency [10] 43.6 µM

Oc1c(Cl)cc(Cl)c2cccnc12
active: Potency [1] 5.35 µM | Potency [3] 9.52 µM
inactive: Potency [2] | Potency [4] | Potency [5] | Potency [6] | Potency [7] | Potency [8] | Potency [9]

Clc1ccccc1C(c1ccccc1)(c1ccccc1)n1ccnc1
inactive: Potency [2] | Potency [4]
19.5 µM (active) and inactive: Potency [3]
43.6 µM (active) and inactive: Potency [1]
49 µM (active) and inactive: Potency [9]
active: Potency [10] 21.9 µM and 6.01 µM | Potency [6] 24.5 µM
24.5 µM (active) and inactive: Potency [5]

NNc1nc(-c2ccc(N)cc2)cs1
inactive: Potency [1] | Potency [2] | Potency [3] | Potency [4] | Potency [5] | Potency [6] | Potency [7] | Potency [9]

CCCCCCCCCCCCCCCCCC[N+](C)(C)C
active: Potency [1] 21.9 µM | Potency [3] 49.1 µM | Potency [4] 39 µM | Potency [10] 19.6 µM | Potency [6] 49.1 µM | Potency [7] 49.1 µM
inactive: Potency [2] | Potency [8]

Nc1ccccc1O
inactive: Potency [1] | Potency [2] | Potency [3] | Potency [4] | Potency [5] | Potency [7] | Potency [8] | Potency [9]

CCCCCOc1ccccc1/C(=C\SC)n1ccnc1
inactive: Potency [1] | Potency [2] | Potency [3] | Potency [4] | Potency [5] | Potency [7] | Potency [8] | Potency [9]

O=c1cc(-c2ccc(O)cc2)oc2cc(O)cc(O)c12
inactive: Potency [1] | Potency [2] | Potency [4] | Potency [5] | Potency [6] | Potency [7]
inactive and 38.9 µM (active): Potency [3] | Potency [9]

C=CC(=O)OCCn1c(=O)n(CCOC(=O)C=C)c(=O)n(CCOC(=O)C=C)c1=O
active: Potency [1] 34.7 µM | Potency [3] 43.6 µM | Potency [5] 15.5 µM | Potency [10] 11 µM
inactive: Potency [2] | Potency [4] | Potency [6] | Potency [9]

OCCN(CCO)c1nc(N2CCCCC2)c2nc(N(CCO)CCO)nc(N3CCCCC3)c2n1
inactive: Potency [5] | Potency [8]
active: Potency [1] 19 µM | Potency [2] 23.9 µM | Potency [3] 23.9 µM | Potency [4] 21.3 µM | Potency [7] 12 µM | Potency [9] 23.9 µM

[Cl][Au]([Cl])[Cl]
inactive: Potency [2] | Potency [4] | Potency [8]
active: Potency [1] 19.5 µM | Potency [3] 11 µM | Potency [5] 15.5 µM | Potency [10] 3.89 µM | Potency [7] 49 µM

[O-][n+]1ccccc1SSc1cccc[n+]1[O-]
inactive: activity change, negative = cytotoxicity [8] -1.89% [at 15.8 µM]
active: Potency [1] 2.93 µM | Potency [2] 11.7 µM | Potency [3] 0.585 µM | Potency [4] 10.4 µM | Potency [5] 0.233 µM | Potency [10] 1.31 µM | Potency [7] 8.27 µM | Potency [9] 10.4 µM

N/C(=N\N=C\c1ccc(Cl)cc1)N/N=C/c1ccc(Cl)cc1
active: Potency [1] 23.9 µM | Potency [3] 23.9 µM | Potency [4] 23.9 µM | Potency [7] 23.9 µM | Potency [9] 21.3 µM
inactive: Potency [2]

CCCCCCCCOC(=O)c1ccc(O)cc1
active: Potency [1] 43.5 µM and 43.6 µM | Potency [10] 24.5 µM | Potency [6] 43.5 µM
inactive: Potency [2] | Potency [5] | Potency [8] | Potency [9]
inactive and 43.6 µM (active): Potency [3]

C/C=C1/C(=O)C[C@H]2[C@@H]3CCC4=CC(=O)CC[C@]4(C)[C@H]3CC[C@]12C
active: Potency [3] 48.8 µM | Potency [10] 48.8 µM | Potency [6] 24.5 µM | Potency [8] 435 nM
inactive: Potency [1] | Potency [2] | Potency [4] | Potency [7] | Potency [9]

On1ccccc1=S
inactive: Potency [2] | Potency [4] | Potency [7] | Potency [8] | Potency [9]
active: Potency [1] 1.22 µM | Potency [3] 0.385 µM | Potency [10] 3.85 µM

CCC(C)Nc1ccc(NC(C)CC)cc1 (configuration not stated)
active: Potency [1] 12.5 µM | Potency [3] 19.9 µM | Potency [5] 17.7 µM | Potency [10] 4.45 µM | Potency [6] 4.99 µM | Potency [7] 39.7 µM
inactive: Potency [2]

CCCN(CCC)C(=O)C(CCC(=O)OCCCN1CCN(CCOC(=O)Cc2c(C)n(C(=O)c3ccc(Cl)cc3)c3ccc(OC)cc23)CC1)NC(=O)c1ccccc1 (configuration not stated)
active: Potency [3] 23.9 µM | Potency [6] 23.9 µM
inactive: Potency [1] | Potency [2] | Potency [4] | Potency [7] | Potency [8]

CCN(CC)CCCC(C)Nc1c2ccc(Cl)cc2nc2ccc(OC)cc12 (configuration not stated)
inactive: Potency [8]
active: Potency [1] 7.56 µM | Potency [2] 21.3 µM | Potency [3] 6.74 µM | Potency [5] 9.52 µM | Potency [10] 4.25 µM | Potency [6] 5.35 µM | Potency [7] 23.9 µM | Potency [9] 16.9 µM

O=C(OC[C@H]1O[C@@H](OC(=O)c2cc(O)c(O)c(OC(=O)c3cc(O)c(O)c(O)c3)c2)[C@H](OC(=O)c2cc(O)c(O)c(OC(=O)c3cc(O)c(O)c(O)c3)c2)[C@@H](OC(=O)c2cc(O)c(O)c(OC(=O)c3cc(O)c(O)c(O)c3)c2)[C@@H]1OC(=O)c1cc(O)c(O)c(OC(=O)c2cc(O)c(O)c(O)c2)c1)c1cc(O)c(O)c(OC(=O)c2cc(O)c(O)c(O)c2)c1
inactive: cytotoxicity increase [1] -42.7% [at 15.8 µM] | cytotoxicity [2] -19.7% [at 15.8 µM] | cytotoxicity increase [3] -61.4% [at 15.8 µM] | cytotoxicity increase [4] -34.5% [at 15.8 µM] | activity change, negative = cytotoxicity [10] -14.1% [at 15.8 µM] | activity change, negative = cytotoxicity [6] -15.8% [at 15.8 µM] | activity change [7] -38.7% [at 15.8 µM, stronger effect = higher value] | activity change, negative = cytotoxicity [8] -17.5% [at 15.8 µM] | cytotoxicity increase [9] -46.2% [at 15.8 µM]

O=C1C=CC(=O)N1
active: Potency [1] 17.8 µM | Potency [3] 20 µM | Potency [5] 25.2 µM | Potency [10] 12.6 µM | Potency [6] 15.9 µM | Potency [7] 22.5 µM | Potency [9] 50.3 µM
inactive: Potency [2] | Potency [8]

O=C1c2c(O)ccc(Nc3ccc(CCO)cc3)c2C(=O)c2c([N+](=O)[O-])ccc(O)c21
inactive: Potency [1] | Potency [2] | Potency [3] | Potency [4] | Potency [9]
active: Potency [6] 43.6 µM

CCCCCCCCCCCCCCCCCC[N+](C)(C)Cc1ccccc1
active: Potency [1] 24.8 µM | Potency [3] 22.1 µM | Potency [4] 19.7 µM | Potency [10] 6.23 µM | Potency [6] 24.8 µM | Potency [7] 22.1 µM | Potency [9] 55.5 µM
inactive: Potency [2]

CCCC(=O)OC[C@@H](OC(=O)CCC)[C@@H](OC(=O)CCC)[C@H](Cn1c2nc(=O)[nH]c(=O)c-2nc2cc(C)c(C)cc21)OC(=O)CCC
inactive: Potency [8]
active: Potency [1] 21.3 µM | Potency [2] 16.9 µM | Potency [3] 19 µM | Potency [4] 21.3 µM | Potency [7] 21.3 µM | Potency [9] 19 µM

Source: PubChem BioAssay (Tox21)
